# According to PubChem BioAssay (NCI):
# Compounds without any hit were thinned out: in the full panel of roughly 83,000, 20% have a hit.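 Step 1: grow cells in 96-well plates. Step 2: add test compound at a single concentration. Step 3: incubate 48 h. Step 4: record percent growth.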 Unmarked numbers belong to inactive results. Active and inactive are the calls of the source. How the source made its calls: active means growth percent below 10; inactive means the rest.
# Columns and labels:
# Test in all cases: NCI-60 one-dose screen, 48 h (100 = growth as untreated, 0 = no growth, -100 = all killed)
# Conditions in all cases: 10 µM
# NCI-H23 lung = test system: NCI-H23 lung
# HOP-62 NSCLC = test system: HOP-62 NSCLC
# NCI-H460 lung = test system: NCI-H460 lung
# HOP-92 NSCLC = test system: HOP-92 NSCLC
# A549/ATCC NSCLC = test system: A549/ATCC NSCLC
# 786-0 renal = test system: 786-0 renal
# COLO 205 colon = test system: COLO 205 colon
# DU-145 prostate = test system: DU-145 prostate
# K-562 leukemia = test system: K-562 leukemia
# MALME-3M melanoma = test system: MALME-3M melanoma
# MDA-MB-231 breast = test system: MDA-MB-231 breast
# RXF 393 renal = test system: RXF 393 renal
# SF-268 CNS = test system: SF-268 CNS
# SF-295 CNS = test system: SF-295 CNS
# SF-539 CNS = test system: SF-539 CNS
# M14 melanoma = test system: M14 melanoma
# NCI-H522 lung = test system: NCI-H522 lung
# UACC-257 melanoma = test system: UACC-257 melanoma
# NCI-H322M lung = test system: NCI-H322M lung
SMILES,growth (NCI-H23 lung),growth (HOP-62 NSCLC),growth (NCI-H460 lung),growth (HOP-92 NSCLC),growth (A549/ATCC NSCLC),growth (786-0 renal),growth (COLO 205 colon),growth (DU-145 prostate),growth (K-562 leukemia),growth (MALME-3M melanoma),growth (MDA-MB-231 breast),growth (RXF 393 renal),growth (SF-268 CNS),growth (SF-295 CNS),growth (SF-539 CNS),growth (M14 melanoma),growth (NCI-H522 lung),growth (UACC-257 melanoma),growth (NCI-H322M lung)
COc1cc(-c2csc(NC(=O)Nc3cc(C(F)(F)F)cc(C(F)(F)F)c3)n2)cc(OC)c1OC,4.18% (active),13.1%,10.9%,-25.9% (active),11.9%,13.4%,0.569% (active),20.3%,17.5%,6.56% (active),14.4%,47%,32.7%,-10.4% (active),23%,21.9%,–,–,–
COc1cc(C2CC(c3ccccc3)=NN2C(C)=O)cc(OC)c1OC (configuration not stated),64.1%,68.2%,15.5%,76.1%,54.7%,62.2%,35.3%,49.3%,36.9%,–,75.3%,55%,46.2%,7.61% (active),28.3%,29.7%,7.46% (active),64%,–
CN1C(C(=O)Nc2ccccn2)=C(O)c2sc(Cl)cc2S1(=O)=O,99.6%,–,99.9%,–,99.9%,104%,–,106%,–,102%,105%,111%,100%,94.8%,117%,108%,–,100%,–
COc1cc(C(=O)/C(C)=C/c2c[nH]c3ccccc23)cc(OC)c1OC,32.3%,39.2%,9.7% (active),47.1%,11.6%,11%,-39.2% (active),2.39% (active),14.3%,68.1%,16.1%,46.2%,26.8%,12.4%,-3.72% (active),-1.18% (active),-19.4% (active),–,–
Cc1c(Cl)cccc1NC(=O)CN1CCOCC1,95.9%,–,100%,118%,106%,99.7%,108%,102%,91.6%,92.6%,106%,117%,97.1%,99.3%,106%,94.9%,75.1%,108%,–
COc1cc2cc(Oc3ccc(NC(=O)c4ccc(Cl)c(C(F)(F)F)c4)cc3)c(C)nc2cc1OC,12.5%,73.1%,19.7%,–,13.8%,32.2%,33.1%,43%,14.8%,37.2%,48.3%,50.8%,56.1%,7.81% (active),57.3%,18.4%,20.3%,36.8%,–
COc1ccc2c(c1)C(CC(=O)NN)CCC2 (configuration not stated),92.7%,106%,109%,93.7%,93.4%,109%,113%,114%,94.3%,–,101%,115%,96.3%,109%,100%,104%,–,90.5%,–
COc1ccc(-c2n[nH]nc2-c2cc(OC)c(OC)c(OC)c2)cc1,10.8%,46.2%,2.7% (active),-1.89% (active),20.4%,16.9%,-18.5% (active),-14.1% (active),8.16% (active),37.3%,14.8%,33.3%,9.64% (active),13.7%,10.3%,12.2%,–,69.1%,–
O=C(CCCNC(=O)c1nc(-c2ccccc2)n(-c2ccccc2)n1)NO,101%,–,–,–,71.7%,92.3%,109%,108%,106%,99.4%,103%,103%,105%,105%,107%,98%,75.4%,–,–
CCCc1nc(C(C)(C)O)c(C(=O)O)n1Cc1ccc(-c2ccccc2-c2nn[nH]n2)cc1,103%,–,–,91.7%,99%,104%,111%,120%,–,102%,109%,117%,101%,95.3%,103%,109%,–,103%,–
CCn1c(SCc2ccc(C)cc2)nnc1-c1nn(-c2ccc(Cl)cc2Cl)c(-c2ccc(Cl)cc2)c1C,3.53% (active),9.33% (active),8.69% (active),-17.2% (active),9.87% (active),12.2%,-34.3% (active),23.4%,8.88% (active),7.8% (active),5.05% (active),8.71% (active),22.8%,9.65% (active),19.8%,12.3%,-17.4% (active),–,–
OC(CNc1ccnc2cc(Cl)ccc12)CNC1CCCCC1 (configuration not stated),86.7%,–,–,–,–,87.9%,-25.4% (active),91.6%,–,101%,54.4%,33.5%,89.8%,83.5%,63.1%,-15.6% (active),49.6%,-37.5% (active),74.7%
COc1ccccc1-n1c(-c2csc(NC(C)=O)n2)n[nH]c1=S,93.1%,–,109%,96%,100%,97.2%,115%,119%,87.5%,109%,121%,102%,111%,–,112%,98%,82.5%,98.1%,–
C[C@H]1[C@H](OC(=O)CCC(=O)O)O[C@@H]2O[C@]3(C)CC[C@H]4[C@H](C)CC[C@@H]1[C@@]24OO3,19.9%,–,25.5%,41.6%,42%,33.5%,-5.69% (active),82.7%,–,74.8%,65.1%,55.9%,55.6%,11.6%,31.9%,39.7%,–,50.8%,–
CCc1ccc(C2=NN(c3ccc(S(C)(=O)=O)cc3)C(=O)CC2)cc1,-4.83% (active),–,10.5%,68.6%,–,36.4%,22.5%,21.3%,10.4%,38.8%,55.5%,27.4%,42.8%,9.24% (active),15.1%,5.99% (active),-1.27% (active),59.1%,–
CCN(CC)CCCC(Nc1c2ccc(Cl)cc2nc2ccc(OC)cc12)c1ccc(F)cc1 (configuration not stated),86.9%,–,-17.8% (active),–,18.4%,-70.8% (active),–,32.6%,-42.8% (active),-75.4% (active),-15.2% (active),-71.1% (active),67.8%,91.5%,-82.3% (active),-79.2% (active),–,-55.3% (active),14.7%
COc1ccc2nc(Cl)c(Cn3nnc(Cc4ccccc4)n3)cc2c1,32.5%,–,–,–,31.5%,47.5%,24.9%,61.6%,32.9%,34.4%,50.7%,60.2%,51.5%,37.4%,67.5%,30.3%,38%,–,–
CCN(CC)CCOc1cccc2c1C(=O)c1ccccc1C2=O,88.2%,82.5%,101%,71.2%,90.6%,93.1%,68.6%,100%,93.8%,115%,85.7%,79.9%,94.2%,96.8%,99.7%,94.4%,–,94.4%,–
O=C1/C=C/[C@@H](O)[C@@H]2C[C@@H](O)C[C@H]2/C=C/CCC[C@H](CCc2ccc(C(F)(F)F)cc2)O1,-10.5% (active),-4.15% (active),9.42% (active),–,8.38% (active),–,–,19.5%,11.7%,-13.9% (active),-84% (active),-31.6% (active),4.75% (active),11.4%,25.2%,7.65% (active),-58.5% (active),10.5%,–
